GLS inh – glutaminase GLS (human) inhibition | O94925 | hit rate 0.21% among 410,000 | Potency, µM (series often up to 45.5 µM), for the others: at the top dose activity change, negative = inhibition, usual class: inhibitors | GLS enzymatic activity, qHTS titration
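hKGA in 45 mM KH2PO4 (pH 8.2), 0.02% Tween-20 with compound, then 1mM L-Glutamine (stock as added) plus glutamate oxidase/HRP/Amplex red coupling mix. Fluorescence read initially and after 30 min at RT; signal change reflects glutamate formation.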
TrxR1 substrate – is turned over as a substrate by rat TrxR1 | O89049 | purified TrxR1 substrate turnover, NADPH consumption readout | Potency, µM (doses to about 114 µM), for the others: at the top dose activity change, negative = substrate turnover | hit rate 0.01% among 390,000 | AID 588456; also: nearly all actives have a fitted effect of over 50% in size
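Rat TrxR1, dispensed at 90 nM, was prereduced with 400 uM NADPH (final) for 5 min at ~22 deg C, then incubated with compound 15 min before 400 uM selenite. A first-read NADPH fluorescence drop versus no-compound background flagged substrates.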
TrxR1 inh – rat TrxR1 inhibition; hit rate 1% among 390,000; recombinant rTrxR1, NADPH fluorescence consumption, selenite substrate; Potency, µM (titrated, usually from 114 µM), for inactives: at the highest dose activity change, negative = inhibition, hits mostly inhibitors; O89049; also: nearly all actives have a fitted effect of over 65% in size
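Rat TrxR1 (90 nM in the dispensed reagent) was pre-reduced with 400 uM NADPH for 5 min at room temperature, then incubated with compound for 15 min. After 400 uM selenite was added, NADPH fluorescence (Ex 340/Em 450 nm) was followed for 8 min.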
mIDH1 inhibitor – inhibitors of human mutant IDH1 R132H; O75874; IDH1-R132H enzyme, NADPH consumption, diaphorase/resazurin fluorescence; Potency, µM (highest dose often 76.6 µM), for the others: top-dose activity change, negative = inhibition, hits mostly inhibitors; hit rate 0.093% among 390,000; AID 602179; also: nearly all actives have a fitted effect of over 65% in size
Target sequence (O75874 whole entry R132H, stated change not applied): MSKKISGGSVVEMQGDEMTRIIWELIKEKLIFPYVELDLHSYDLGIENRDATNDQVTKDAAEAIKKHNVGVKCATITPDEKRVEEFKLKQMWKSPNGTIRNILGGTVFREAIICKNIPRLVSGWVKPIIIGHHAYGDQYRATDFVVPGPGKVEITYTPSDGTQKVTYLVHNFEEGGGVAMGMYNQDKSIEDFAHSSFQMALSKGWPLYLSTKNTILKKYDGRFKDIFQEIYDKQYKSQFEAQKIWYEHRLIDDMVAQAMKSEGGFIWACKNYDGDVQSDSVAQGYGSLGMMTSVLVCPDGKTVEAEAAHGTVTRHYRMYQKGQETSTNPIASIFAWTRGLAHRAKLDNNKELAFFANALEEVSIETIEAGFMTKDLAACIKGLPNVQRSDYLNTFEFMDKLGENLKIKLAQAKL
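IDH1-R132H (0.5 ug/mL) preincubated 30 min with compound, then NADPH (0.016 mM) and alpha-KG (2 mM) added; 80 min at RT, pH 7.5. Remaining NADPH coupled via diaphorase/resazurin to fluorescence (540/590 nm); concentration-response curves normalized to no-enzyme control.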
* = called active by the depositor; ? = inconclusive; . = not tested or not shown; [ ] = another dose, or the depositor's remark. Sampled rows, rich in hits. Any-hit rate of the full collection: about 1.2%. Calls follow the shape of the dose curve; as a rule, active = well fitted curve in the direction sought with a large enough effect; inconclusive = small, poorly fitted or top-dose-only effect, or another doubt; inactive = no such curve, though single readings can be large; an effect the other way counts as inactive or inconclusive. % is scaled to controls: 0 for no effect and ±100 for the full control effect; potency is read from the fitted curve at half-maximal effect.

SMILES	GLS inh	TrxR1 substrate	TrxR1 inh	mIDH1 inhibitor
COc1ccc2[nH]c3c4c(ccc3c2c1)C(=O)C=CC4=O	?	-2%	50µM*	-12%
CC1=NN(c2ccccc2)C(=O)/C1=C\c1ccc(Oc2ccc([N+](=O)[O-])cc2[N+](=O)[O-])cc1	-10%	1%[57.1 µM]	4µM*	-3%
Cn1nc(-c2ccc(F)cc2)nc2c(=O)n(C)c(=O)nc1-2	.	22µM*	28µM*	.
O=C(CCS(=O)(=O)c1ccccc1)N(CCCN1CCOCC1)c1nc2ccc(F)cc2s1	-3%	8%	7.1µM*	9%
Cc1ccc(-n2c(CCC(=O)O)ccc2-c2cccs2)cc1Cl	26%	4%	50µM*	-9%
CNc1ccc(Br)cc(C(=O)/C=C/c2cccc(OC)c2)c1=O	3%	-5%	13µM*	4%
CCCCS/C(=C(/C#N)C(N)=O)c1cc2c([nH]1)CCCC2	1%	-13%	45µM*	1%
COc1ccc(CNC(=O)/C=C/c2ccccc2[N+](=O)[O-])cc1	-5%	0%	22%	-12%
CC(=O)Oc1cccc(N2C(=O)C3C4C=CC(C4=C(C)C)C3C2=O)c1 (stereo not drawn)	-11%	1%	40µM*	-1%
C=CCn1c(SCC(C)=O)nc2scc(-c3ccco3)c2c1=O	-5%	4%	?	-6%
Nc1nc(N)c2c(n1)CN(Cc1ccc(Cl)cc1)C2	11µM*	.	.	2%
Cc1ccc(Cn2c(C(C)Nc3nc(-c4ccc(C)cc4)cs3)nc3cc(Cl)c(Cl)cc32)cc1 (stereo not drawn)	10µM*	7%	5%	7%
O=C(CSc1ccccc1Cl)c1ccco1	-8%	-8%	?	2%
Cc1cccc(N(CC(=O)NCCSc2ccc(Cl)cc2)S(C)(=O)=O)c1C	1%	-1%	9%	15%
CCN(CC)S(=O)(=O)c1ccc(C(=O)/C=C/c2ccc(-c3ccc([N+](=O)[O-])cc3)o2)cc1	0%	-2%	-20%	0%
Cc1cc(C)cc(NC(=O)CCN2C(=O)c3ccccc3Sc3ncccc32)c1	3%	-12%	25µM*	-12%
Clc1cc(Cl)c(OCC#CI)cc1Cl	-26%	.	.	.
O=[N+]([O-])c1c(NCCCO)cc(SCc2ccco2)c2nonc12	2%	-14%	14µM*	0%
Cn1c2ccccc2c2c(C(=O)NCc3ccco3)cn(C3CCCCC3)c(=O)c21	-2%	23%	20µM*	4%
Cc1cccc(CNC(=O)C2CCN(S(=O)(=O)c3cccc4nonc34)CC2)c1	-4%	-2%[57.1 µM]	6%[57.1 µM]	-2%
CSc1cccc(NC(=O)Cn2nnc(C(=O)NCCc3ccccc3)c2N)c1	-3%	12%[57.1 µM]	45%[57.1 µM]	-24%
COc1ccc(C(=O)C=Cc2ccc(OCc3ccccc3)c(OC)c2)cc1OC	4%	.	.	-2%
CC(C)N(C)C1=CC(=O)C(N(C)C(C)C)=CC1=O	0%	7%[11.4 µM]	-12%[11.4 µM]	6%
OC1=C(O)c2nc3cc(C(F)(F)F)ccc3nc21	30%	-5%	2µM*	-1%
CCOc1ccccc1N1C(=O)CC(Nc2ccc(N3CCOCC3)cc2)C1=O (stereo not drawn)	14%	6%[57.1 µM]	7.1µM*	14%
SMILES	GLS inh	TrxR1 substrate	TrxR1 inh	mIDH1 inhibitor
O=C(CCCCCn1c(=O)[nH]c2ccccc2c1=O)NCc1ccc(Cl)cc1	?	0%[57.1 µM]	10%[57.1 µM]	2%
CCc1cc2c(=O)n(Cc3ccco3)c(SCC(=O)NCC3CCCO3)nc2s1 (stereo not drawn)	-4%	8%[0.0914 µM]	2%[57.1 µM]	0%
COC(=O)c1ccc(NC(=O)c2nc(S(=O)(=O)Cc3cccc(C)c3)ncc2Cl)cc1	?	-2%	20µM*	2%
COc1ccc(C(=O)CSc2nnc(-c3ccco3)n2CC2CCCO2)cc1 (stereo not drawn)	10%	-6%	?	8%
O=C(NC(=S)Nc1cccnc1)c1ccccc1	-3%	-18%[57.1 µM]	-60%	4%
COC(=O)CSC1=NS(=O)(=O)c2ccccc21	30%	-2%	2.2µM*	1%
CC(C)N(CC(=O)Nc1ccc(Cl)cc1C(F)(F)F)C(=O)CCl	3%	3%	16µM*	-3%
Cc1ccsc1/C=N/N=C/c1sccc1C	0%	9%[2.29 µM]	37%	0%
CC1(C)CC(=O)C(C(c2ccc(F)cc2)C2C(=O)CC(C)(C)CC2=O)C(=O)C1	-1%	-5%[57.1 µM]	4%[57.1 µM]	0%
CC(C)COC(=O)NCC12C=CC(O1)C1C(=O)N(c3ccc(Cl)cc3)C(=O)C12 (stereo not drawn)	-10%	13%[57.1 µM]	14µM*	7%
COc1ccccc1-c1nc(SCC(=O)NCc2ccccc2)c2c(=O)n(C)c(=O)n(C)c2n1	-2%	-2%[57.1 µM]	5%[57.1 µM]	-1%
CCS(=O)(=O)c1ncc(Cl)c(C(=O)Nc2ccccc2)n1	3%	-4%	2.5µM*	-6%
CCN(CC)C(=O)c1sc2c(c1C)c(=O)n(-c1ccc(OC)cc1OC)c(=O)n2CC(=O)c1ccccc1	-4%	-1%[11.4 µM]	6%[11.4 µM]	-11%
CCSC(=O)N1CCN(/[N+]([O-])=N/Oc2ccc([N+](=O)[O-])cc2[N+](=O)[O-])CC1	.	2%	11µM*	.
CCOC(=O)C1Nc2ccccc2C2c3ccccc3CC12 (stereo not drawn)	14µM*	33%	32%	2%
COc1ccc(N(C(=O)c2cccnc2)S(=O)(=O)c2cccc([N+](=O)[O-])c2)cc1	5%	0%[57.1 µM]	-16%[57.1 µM]	0%
O=C(COC(=O)c1ccc([N+](=O)[O-])o1)NC1CCS(=O)(=O)C1 (stereo not drawn)	5%	-7%	3.5µM*	4%
O=C(O)/C=C/C(=O)Nc1ccc(C(=O)c2ccccc2)cc1	-1%	-14%	1%	-1%
Nc1sc2c(c1C(=O)NC1CCS(=O)(=O)C1)CCC2 (stereo not drawn)	1%	9%[57.1 µM]	25µM*	1%
Brc1ccc(C=C2C=c3ccccc3=C2)cc1	.	-3%	35µM*	.
COc1cccc(N2CC(NC(=O)c3cccs3)CC2=O)c1 (stereo not drawn)	-5%	5%[57.1 µM]	29%[57.1 µM]	19%
O=C(OCc1ccccc1)N1CCN(/[N+]([O-])=N/Oc2ccc([N+](=O)[O-])cc2[N+](=O)[O-])CC1	.	5%[0.457 µM]	?	.
COc1ccc(OC)c([C@@H]2Nc3ccc(C(=O)O)cc3[C@@H]3C=CC[C@@H]32)c1	?	5%[57.1 µM]	1%[57.1 µM]	-3%
O=C1c2ccccc2C(=O)C1c1ccnc2ccccc12	?	7%[57.1 µM]	3%[57.1 µM]	5%
CCCc1cc(=O)oc2c3c(cc(OCC(=O)NCc4ccccn4)c12)OC(C)(C)CC3	6%	250%	?	-17%
CN(C)/[N+]([O-])=N/Oc1ccc([N+](=O)[O-])cc1[N+](=O)[O-]	.	-11%	13µM*	.
CC(CSC(=O)c1ccccc1)C(=O)N1CC(Sc2ccccc2)CC1C(=O)O (stereo not drawn)	3%	.	.	.

High-throughput results deposited in PubChem by National Center for Advancing Translational Sciences (NCATS).
